Screening data (PubChem BioAssay)
Most compounds without a hit are left out; they make up all but 1.5% or so of the library.
DAGLB inhibitor: DAGLB lipase inhibitors, primary screen, biochemical, fluorescence, HTS. Diacylglycerol lipase-beta (Homo sapiens), Q8NCG7. HEK293T DAGLB membrane lysate, EnzChek fluorogenic substrate. inhibition, % at 5.17 µM. actives 0.059% (n = 340,000); in the data active = inhibition above about 34%;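 note: 0% = enzyme with vehicle and 100% = wells lacking enzyme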
PLCb3 inh: human PLC-beta3 inhibitors, primary screen, biochemical, fluorescence; 1-phosphatidylinositol 4,5-bisphosphate phosphodiesterase beta-3 (Homo sapiens), Q01970; Purified PLC-beta3, fluorogenic substrate; inhibition, % at 12.2 µM; actives 0.18% (n = 370,000); in the data active = inhibition above about 11%;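 note: 0% = median of compound wells on plate and 100% = full blocker control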
PLC-gamma1 inh: PLC-gamma1 enzyme inhibitors, primary screen, biochemical, fluorescence, purified enzyme. actives 0.84% (n = 370,000). inhibition, % at 12.2 µM. 1-phosphatidylinositol 4,5-bisphosphate phosphodiesterase gamma-1 (Homo sapiens), P19174. fluorogenic substrate. AID 720700, 2013; in the data active = inhibition above about 9.5%
Target sequence (P19174 whole entry, looked up): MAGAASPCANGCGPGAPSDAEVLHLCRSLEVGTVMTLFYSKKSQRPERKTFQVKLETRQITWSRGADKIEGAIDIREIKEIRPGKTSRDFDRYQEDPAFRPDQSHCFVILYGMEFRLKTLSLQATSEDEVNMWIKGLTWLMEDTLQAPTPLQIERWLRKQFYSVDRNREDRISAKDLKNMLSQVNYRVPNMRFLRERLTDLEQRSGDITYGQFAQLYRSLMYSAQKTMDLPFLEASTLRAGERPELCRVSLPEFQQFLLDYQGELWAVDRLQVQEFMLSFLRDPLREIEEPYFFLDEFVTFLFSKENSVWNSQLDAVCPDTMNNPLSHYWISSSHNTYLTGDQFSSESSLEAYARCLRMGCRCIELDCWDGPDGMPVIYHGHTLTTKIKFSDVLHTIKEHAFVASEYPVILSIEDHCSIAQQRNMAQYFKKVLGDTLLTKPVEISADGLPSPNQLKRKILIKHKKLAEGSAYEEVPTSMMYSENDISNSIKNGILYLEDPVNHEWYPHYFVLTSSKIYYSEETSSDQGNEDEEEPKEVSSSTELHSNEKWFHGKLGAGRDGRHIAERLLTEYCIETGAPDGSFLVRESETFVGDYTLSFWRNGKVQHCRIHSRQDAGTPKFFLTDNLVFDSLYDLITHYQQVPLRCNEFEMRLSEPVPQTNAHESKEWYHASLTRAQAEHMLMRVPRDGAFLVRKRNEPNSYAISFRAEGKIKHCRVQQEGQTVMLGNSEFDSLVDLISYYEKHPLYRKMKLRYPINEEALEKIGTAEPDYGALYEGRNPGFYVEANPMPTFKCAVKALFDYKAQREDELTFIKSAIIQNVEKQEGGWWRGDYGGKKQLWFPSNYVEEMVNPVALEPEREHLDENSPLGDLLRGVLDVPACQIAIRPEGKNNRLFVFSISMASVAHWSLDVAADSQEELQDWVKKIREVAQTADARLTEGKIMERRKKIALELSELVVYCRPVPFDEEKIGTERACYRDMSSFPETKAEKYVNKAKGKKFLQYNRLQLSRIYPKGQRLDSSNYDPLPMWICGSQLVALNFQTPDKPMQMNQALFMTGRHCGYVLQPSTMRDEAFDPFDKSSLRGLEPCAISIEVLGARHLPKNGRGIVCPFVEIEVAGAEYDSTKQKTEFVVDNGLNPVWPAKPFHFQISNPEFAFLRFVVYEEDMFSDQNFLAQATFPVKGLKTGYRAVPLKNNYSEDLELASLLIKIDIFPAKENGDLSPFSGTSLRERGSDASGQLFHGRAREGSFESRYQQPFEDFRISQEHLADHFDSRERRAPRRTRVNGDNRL
HGIII-sPLA2 inh: human group III sPLA2 inhibitors, primary screen, biochemical, QFRET, BODIPY PC-A2 liposome substrate. Group 3 secretory phospholipase A2 (Homo sapiens), Q9NZ20. QFRET BODIPY PC-A2 liposome hydrolysis, fluorescence. inhibition, % at 12.2 µM. actives 0.56% (n = 370,000);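 active = inhibition above mean plus 3 SD of compounds lying within the high and low control bounds, cut at about 19% in these data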;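 note: 0% = median of test compound wells and 100% = no enzyme DMSO wells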
sPLA2 confirm: human group III sPLA2 inhibitors, confirmation, biochemical, QFRET, triplicate; shares compounds with HGIII-sPLA2 inh; recombinant hGIII-sPLA2, BODIPY PC-A2 QFRET fluorescence; inhibition, % at 12.2 µM; actives 34% (n = 2,000);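 active = mean inhibition across triplicates above the hit cutoff set in the earlier primary screen, cut at about 19% in these data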;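 note: 0% = enzyme with DMSO and 100% = DMSO wells lacking enzyme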
BODIPY interf: 535nm fluorescence optical interference, confirmation, artefact control for HGIII-sPLA2 inhibitor project, biochemical, QFRET. inhibition, % at 12.2 µM. shares compounds with HGIII-sPLA2 inh. BODIPY FL product fluorescence interference. actives 8.5% (n = 2,000);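 active = average inhibition above the solvent-only control mean plus 3 SD, cut at about 6% in these data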;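 note: 0% = DMSO with substrate plus product and 100% = DMSO with substrate alone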
535nm interf DR: 535nm fluorescence optical interference, dose response, artefact control for HGIII-sPLA2 inhibitor project, biochemical, QFRET. shares compounds with HGIII-sPLA2 inh. BODIPY FL product fluorescence interference, cell-free. IC50, µM. 240 tested, under 10 active. AID 743455, 2014;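 active = IC50 at or below 10 µM; inactive = IC50 above 10 µM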
* marks the source's active call; other numbers are inactive results; x = no result given; ! = not active in a repeat.

SMILES	DAGLB inhibitor	PLCb3 inh	PLC-gamma1 inh	HGIII-sPLA2 inh	sPLA2 confirm	BODIPY interf	others
CC(=O)OC(C)C(=O)NS(=O)(=O)c1ccc(C)cc1 (stereo not drawn)	-2	3	8	15	x	x
Clc1ccc2nc(N3CCNCC3)nc(-c3ccccc3)c2c1	-2	-271	-205	15	x	x
COc1ccc(-c2c(C(=O)c3ccccc3)[nH]c(N)c2C(=O)c2ccc(Br)cc2)cc1OC	x	-19	-5	26*	20*	-2
CC(C)(C)c1ccc(-c2nnc(SCC(=O)Nc3ccccc3-c3ccccc3)n2Cc2ccco2)cc1	x	1	0	-7	x	x
COC(=O)c1cc(Cl)ccc1NCC(N)c1ccccc1 (stereo not drawn)	x	-486	-381	20*	9	-15
CC(Oc1ccccc1Cl)C(=O)N1CCCN(C)CC1 (stereo not drawn)	-1	-6	0	5	x	x
Cc1ccc2c(c1)C1CS(=O)(=O)N(C3CCCC3)CN1C2 (stereo not drawn)	x	-5	-6	3	x	x
COc1ccccc1NC(=S)NNC(=O)c1nn(C)c(C)c1Cl	8	-2	-2	34*	46*	1	535nm interf DR=>122
Cc1csc(NC(=S)NC(=O)c2ccccc2)n1	-9	1	6	21*	32*	1	535nm interf DR=>122
O=C(NNC(=O)C1CCN(S(=O)(=O)c2ccc(Cl)cc2)CC1)c1ccccc1O	1	-40	-16	21*	4	-5
COc1ccccc1NC(=S)NNC(=O)c1ccc(O)cc1	-1	1	0	9	x	x
CC1=NN(c2ccccc2)C(=O)/C1=C/C=C/c1ccccc1	9	-2	2	23*	46*	11*
CC1(C)CC(CCN)(Cc2ccccc2Cl)CCO1 (stereo not drawn)	0	-2	2	20*	11	-12
Cc1ccc2c(c1)c1c(n2CC(O)CNC2CCCC2)CCCC1 (stereo not drawn)	-1	-5	3	20*	6	-29
O=C(CSc1ccccc1)NC1CCCCN(Cc2ccc(Cl)cc2)C1=O (stereo not drawn)	x	-2	-1	0	x	x
Cc1nn(-c2cccc(Cl)c2)c2nc(C(F)(F)F)[nH]c(=O)c12	3	-1	-1	-3	x	x
CCOC(=O)N1CCN(C(=O)C[C@H]2C[C@@]3(C(=O)OC)C(=C[C@H](C(C)(C)C)O[C@@H]3C)N(Cc3cccc4ccccc34)C2=O)CC1	x	4	2	-12	x	x
CC(c1nnc(SCC(=O)N2CCc3ccccc32)n1-c1ccc(Cl)cc1)N(C)C (stereo not drawn)	-1	1	4	-2	x	x
COc1ccc(-c2nc(NC(=O)c3ccccc3)sc2-c2ccc([N+](=O)[O-])cc2)cc1	-4	-26	-17	14	x	x
Cc1ccccc1NC(=O)/C(C#N)=C\c1ccsc1	0	2	4	8	x	x
O=C(Cn1nnc(-c2ccncc2)n1)Nc1ccc(F)cc1F	x	1	1	6	x	x
Cn1cc(/C=C2\SC(=S)N(N3CCOCC3)C2=O)c2ccccc21	-6	-7	-3	21*	6	0
O=C(CCc1nnc(-c2ccccc2)o1)NC1CCCCC1	1	-6	3	19*	6	-5
CC(C)CN(C(=O)COC(=O)c1ccc2ccccc2n1)C1CCS(=O)(=O)C1 (stereo not drawn)	-2	2	0	-2	x	x
CCC[C@H]1[C@@H](N(C)Cc2cccs2)CC[C@@]23CCCN2C(=O)CCC[C@@H]13	x	-1	-3	1	x	x
SMILES	DAGLB inhibitor	PLCb3 inh	PLC-gamma1 inh	HGIII-sPLA2 inh	sPLA2 confirm	BODIPY interf	others
Cc1ccc(-c2csc(N3CCN(c4cc5c(cc4Cl)nc(C(C)N)n5CCCO)CC3)n2)cc1 (stereo not drawn)	-1	-24	-14	23*	20*	-3
CC(=O)Nc1ccc(C(=O)Nc2nc(-c3ccccn3)cs2)cc1	1	-23	-16	-4	x	x
COc1ccc(C(=O)NNC(=S)NC(=O)c2ccc(Cl)cc2)cc1	x	7	4	6	x	x
CCC(CC)COC(=O)C1=C(C)NC(=O)NC1c1ccc(N(C)C)cc1 (stereo not drawn)	3	-19	-1	24*	23*	-7
Cc1ccc(C(=O)Nc2nc(-c3ccccn3)cs2)o1	-1	-22	-11	7	x	x
CCN(CC)C(=O)CC[C@@H]1CC[C@]2(CCCN(C(=O)c3ccco3)C2)O1	x	3	-3	4	x	x
O=C1C(=O)N(Cc2ccc(-c3ccc(Cl)nc3)cc2)c2ccc(OC(F)(F)F)cc21	x	-5	-6	25*	32*	-2	535nm interf DR=>122
CCCCNC(=S)NNC(=O)c1csc(C)c1C	0	-3	-1	27*	29*	-2	535nm interf DR=>122
COCCOC(=O)C1=C(C)NC(=S)NC1/C=C/c1ccccc1 (stereo not drawn)	-1	-1	-3	22*	14	-9
O=C1CC(c2ccc3ccccc3c2)N=C2N(Cc3ccc4c(c3)OCO4)C/C(=C/c3ccccc3)N12 (stereo not drawn)	x	-9	-5	-8	x	x
CC(C)C(N)c1csc(Nc2nncc3ccccc23)n1 (stereo not drawn)	x	-73	-56	20*	6	-16
O=S(=O)(O)c1ccc(O)c2cc(Nc3ccccc3)ccc12	5	-172	-126	25*	11	1
CC(=O)N1CCN(C2=Nc3ccccc3Sc3ccccc32)CC1	x	2	3	-2	x	x
COc1cccc(Nc2nc(C(N)C(C)C)cs2)n1 (stereo not drawn)	x	2	2	28*	10	-13
Cc1ccc(-c2nnc(SCC(=O)Nc3ccc4c(c3)OCCO4)n2-c2ccc(C)cc2)cc1	x	0	1	21*	-15	-23
COC(=O)C(NC(C)=O)(Nc1ccc(C)cn1)C(F)(F)F (stereo not drawn)	0	-9	1	20*	4	-6
COC(=O)C1=CN(c2ccc(N3CCOCC3)cc2)C(N)=C(C#N)C1c1cccc(OC)c1OC (stereo not drawn)	x	-19	-5	20*	-5	-20
Cc1cccc(C(=O)NC(=S)NNC(=O)c2ccc(Cl)cc2)c1	7	1	-1	24*	40*	5	535nm interf DR=>122
Cn1cnnc1SCC(=O)Nc1ccccc1C(=O)NC1CC1	2	7	-1	0	x	x
Cc1ccccc1NC(=O)Nc1ccccn1	1	-6	-2	20*	0	-4
